The supplement of paper PMC10849652
The full data set covers some 8,800 targets. This sample favours those with a hit. About 0.5% of all pairs of compound and target were hits.

Tests used:
Experiment in all cases: log2 fold change, soluble protein after heating vs DMSO (PISA); higher = thermal stabilisation; K562 lysate, 10 uM; active = over 0.2 and 3.5 SD of the protein, either way, in both replicates (recomputed)
ibrutinib = compound: C=CC(=O)N1CCC[C@@H](n2nc(-c3ccc(Oc4ccccc4)cc3)c3c(N)ncnc32)C1 [ibrutinib]
Outline: (§1)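 Log-two fold change in thermal stability relative to solvent controls is reported from duplicates. For each sample, crude K562 extract from dounce-homogenised pellets in PBS pH 7.4 with 1 mM MgCl2, at 1 mg/mL protein, was treated with 10 μM compound for 30 min. Aliquots heated for 3 min across 48°C-58°C were pooled, brought to 0.5% NP-40 at 4°C and cleared at 21,000xg for 90 min. The supernatant was quantified by TMTpro 16plex LC-MS/MS with channel sums equalised.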

[1] = compound: CC(=O)c1cnc2ccc(-c3cc(Cl)c(O)c(Cl)c3)nc2c1N[C@H]1CC[C@H](CN(C)C)CC1
Outline: as §1

ralimetinib = compound: CC(C)(C)Cn1c(N)nc2ccc(-c3[nH]c(C(C)(C)C)nc3-c3ccc(F)cc3)nc21 [ralimetinib]
Outline: as §1

[2] = compound: CC(C)(O)CC(=O)NCCn1ccc2ncnc(Nc3ccc(Oc4cccc(C(F)(F)F)c4)c(Cl)c3)c21
Outline: as §1

[3] = compound: CC(C)C1=C2N=C(C=C(N2N=C1)NCC3=CC=CC=C3)NCCCCCCN
Outline: as §1

[4] = compound: CC1=C(C(CC(=O)N1)C2=CC=C(C=C2)C(F)(F)F)C(=O)NC3=C(C=C4C(=C3)C=NN4)F
Outline: as §1

[5] = compound: CC1=C(C2=C(C=C1)C(=O)C3=CC=CC=C3N2CCCN)C
Outline: as §1

[6] = compound: CC1=C(C=C(C=C1)NC(=O)C2=CC(=CC=C2)C(C)(C)C#N)NC3=CC4=C(C=C3)N=CN(C4=O)C
Outline: as §1

[7] = compound: CC1=C(C=C(C=C1)NC(=O)C2=CC(=CC=C2)N(C)C)NC(=O)C3=CC=C(C=C3)O
Outline: as §1

[8] = compound: CC1=CC=C(C=C1)SC2=C3C=C(SC3=CN=C2)C(=O)N
Outline: as §1

Measured: log2 fold change

STAT2 (UniProt P52630)
inactive: ibrutinib 0.007 | [1] 0.007 | ralimetinib 0.04 | [2] -0.026 | [3] -0.003 | [4] 0.009 | [5] -0.002 | [6] -0.059 | [7] 0.003 | [8] 0.004

TARDBP (UniProt Q13148)
inactive: ibrutinib -0.161 | [1] 0.052 | ralimetinib -0.004 | [2] -0.076 | [3] 0.015 | [4] 0.019 | [5] 0.068 | [6] -0.059 | [7] 0.01 | [8] 0.019

SPAG5 (UniProt Q96R06)
Chain of UniProt Q96R06 (Q96R06 whole entry, looked up): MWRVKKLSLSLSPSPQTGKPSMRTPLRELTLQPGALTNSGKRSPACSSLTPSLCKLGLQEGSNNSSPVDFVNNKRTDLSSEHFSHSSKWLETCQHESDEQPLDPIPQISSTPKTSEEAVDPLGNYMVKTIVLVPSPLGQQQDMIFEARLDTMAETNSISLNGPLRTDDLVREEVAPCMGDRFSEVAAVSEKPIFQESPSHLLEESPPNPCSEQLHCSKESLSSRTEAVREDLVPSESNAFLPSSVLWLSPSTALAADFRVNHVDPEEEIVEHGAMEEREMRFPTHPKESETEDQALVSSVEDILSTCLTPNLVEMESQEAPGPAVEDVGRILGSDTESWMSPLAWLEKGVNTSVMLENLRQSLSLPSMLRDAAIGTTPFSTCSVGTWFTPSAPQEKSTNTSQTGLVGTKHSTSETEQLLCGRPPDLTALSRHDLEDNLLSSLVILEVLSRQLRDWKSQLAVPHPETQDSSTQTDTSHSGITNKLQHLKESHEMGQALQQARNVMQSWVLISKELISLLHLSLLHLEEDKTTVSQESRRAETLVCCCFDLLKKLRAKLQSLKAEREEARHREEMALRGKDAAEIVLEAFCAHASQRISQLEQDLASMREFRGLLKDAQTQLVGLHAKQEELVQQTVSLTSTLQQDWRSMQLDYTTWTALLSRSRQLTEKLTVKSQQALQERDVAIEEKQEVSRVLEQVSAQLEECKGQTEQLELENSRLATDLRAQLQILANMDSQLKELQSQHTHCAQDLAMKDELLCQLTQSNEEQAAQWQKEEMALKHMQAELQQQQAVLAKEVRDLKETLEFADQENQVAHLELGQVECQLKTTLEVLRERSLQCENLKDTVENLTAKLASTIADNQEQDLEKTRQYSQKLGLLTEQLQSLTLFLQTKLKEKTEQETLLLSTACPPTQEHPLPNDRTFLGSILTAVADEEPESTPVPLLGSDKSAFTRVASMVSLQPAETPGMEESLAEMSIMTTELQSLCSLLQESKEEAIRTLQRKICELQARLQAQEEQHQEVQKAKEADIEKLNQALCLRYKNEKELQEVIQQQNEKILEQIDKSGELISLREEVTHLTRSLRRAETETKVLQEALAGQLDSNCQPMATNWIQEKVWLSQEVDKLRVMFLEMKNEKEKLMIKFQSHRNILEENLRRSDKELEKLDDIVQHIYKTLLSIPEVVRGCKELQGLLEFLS
inactive: ibrutinib -0.005 | [1] 0.039 | ralimetinib -0.001 | [2] 0.017 | [3] -0.013 | [4] 0.03 | [5] -0.024 | [6] -0.024 | [7] 0.008 | [8] -0.005

STK11IP (UniProt Q8N1F8)
Chain of UniProt Q8N1F8 (Q8N1F8 whole entry, looked up): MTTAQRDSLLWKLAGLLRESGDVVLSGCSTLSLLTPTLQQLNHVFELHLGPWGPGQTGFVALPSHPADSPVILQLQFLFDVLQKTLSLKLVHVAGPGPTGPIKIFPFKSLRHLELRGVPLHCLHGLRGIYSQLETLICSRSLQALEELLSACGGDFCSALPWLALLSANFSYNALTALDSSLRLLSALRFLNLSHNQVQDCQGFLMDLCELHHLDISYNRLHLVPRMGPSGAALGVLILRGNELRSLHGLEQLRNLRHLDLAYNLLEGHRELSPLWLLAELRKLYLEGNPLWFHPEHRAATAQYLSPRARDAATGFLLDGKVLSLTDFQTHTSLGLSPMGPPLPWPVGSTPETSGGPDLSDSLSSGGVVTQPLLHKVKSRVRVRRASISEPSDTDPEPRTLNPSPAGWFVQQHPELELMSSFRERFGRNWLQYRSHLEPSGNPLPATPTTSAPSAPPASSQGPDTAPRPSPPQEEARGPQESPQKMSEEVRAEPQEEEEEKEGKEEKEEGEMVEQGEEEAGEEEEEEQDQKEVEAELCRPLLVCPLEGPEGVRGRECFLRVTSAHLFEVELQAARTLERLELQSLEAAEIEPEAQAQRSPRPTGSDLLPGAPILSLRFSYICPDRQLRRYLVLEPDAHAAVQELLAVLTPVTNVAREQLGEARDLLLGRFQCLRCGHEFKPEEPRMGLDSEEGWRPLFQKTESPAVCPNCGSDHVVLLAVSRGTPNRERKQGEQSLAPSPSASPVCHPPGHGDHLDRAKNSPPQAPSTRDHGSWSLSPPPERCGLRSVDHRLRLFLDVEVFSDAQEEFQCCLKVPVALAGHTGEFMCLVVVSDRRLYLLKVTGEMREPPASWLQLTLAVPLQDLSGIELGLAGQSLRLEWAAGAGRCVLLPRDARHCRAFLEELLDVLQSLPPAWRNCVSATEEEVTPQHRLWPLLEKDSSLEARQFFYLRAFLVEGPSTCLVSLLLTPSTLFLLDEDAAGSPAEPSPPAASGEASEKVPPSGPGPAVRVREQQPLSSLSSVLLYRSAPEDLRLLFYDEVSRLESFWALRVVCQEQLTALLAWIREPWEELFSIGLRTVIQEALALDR
inactive: ibrutinib -0.016 | [1] -0.024 | ralimetinib 0.044 | [2] -0.055 | [3] 0 | [4] 0.046 | [5] 0.024 | [6] -0.009 | [7] 0 | [8] 0.015

SMTN isoform 6 (UniProt P53814)
inactive: ibrutinib -0.03 | [1] -0.072 | ralimetinib -0.02 | [2] -0.004 | [3] -0.009 | [4] 0.074 | [5] -0.013 | [6] 0.054 | [7] 0.05 | [8] 0.135

SP1 (UniProt P08047)
inactive: ibrutinib 0.04 | [1] 0.017 | ralimetinib -0.018 | [2] -0.049 | [3] -0.103 | [4] -0.013 | [5] 0.061 | [6] 0.22 | [7] 0.017 | [8] -0.027

SLC19A1 (UniProt P41440)
Chain of UniProt P41440 (P41440 whole entry, looked up): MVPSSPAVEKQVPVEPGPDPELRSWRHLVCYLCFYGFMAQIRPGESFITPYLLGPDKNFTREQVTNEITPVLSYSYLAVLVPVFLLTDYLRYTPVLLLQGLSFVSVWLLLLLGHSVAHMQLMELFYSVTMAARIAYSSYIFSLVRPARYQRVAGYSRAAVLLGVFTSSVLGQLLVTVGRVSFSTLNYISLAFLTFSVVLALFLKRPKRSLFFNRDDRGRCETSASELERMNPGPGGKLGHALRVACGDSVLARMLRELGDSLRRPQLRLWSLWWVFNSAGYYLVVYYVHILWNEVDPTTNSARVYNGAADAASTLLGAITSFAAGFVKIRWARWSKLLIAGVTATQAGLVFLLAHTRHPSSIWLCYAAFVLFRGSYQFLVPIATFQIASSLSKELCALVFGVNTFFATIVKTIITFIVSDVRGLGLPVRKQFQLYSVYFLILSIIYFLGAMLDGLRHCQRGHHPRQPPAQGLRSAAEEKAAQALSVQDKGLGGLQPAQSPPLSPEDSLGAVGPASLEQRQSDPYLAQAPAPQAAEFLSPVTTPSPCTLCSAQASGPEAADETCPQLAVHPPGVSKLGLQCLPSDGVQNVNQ
inactive: ibrutinib 0.049 | [1] 0.013 | ralimetinib -0.004 | [2] -0.054 | [3] -0.019 | [4] 0.019 | [5] -0.044 | [6] 0.009 | [7] 0.004 | [8] -0.003

TANGO6 (UniProt Q9C0B7)
inactive: ibrutinib -0.056 | [1] 0.039 | ralimetinib 0.023 | [2] 0.02 | [3] -0.067 | [4] -0.028 | [5] -0.017 | [6] -0.013 | [7] -0.02 | [8] -0.011

SMC4 (UniProt Q9NTJ3)
inactive: ibrutinib -0.002 | [1] -0.005 | ralimetinib -0.015 | [2] -0.012 | [3] -0.009 | [4] -0.006 | [5] 0.002 | [6] -0.016 | [7] 0.023 | [8] 0.013

SIX5 (UniProt Q8N196)
inactive: ibrutinib -0.021 | [1] 0.009 | ralimetinib -0.023 | [2] -0.046 | [3] -0.042 | [4] -0.061 | [5] 0.011 | [6] 0.017 | [7] 0.13 | [8] 0.021

SOX5 (UniProt P35711)
inactive: ibrutinib -0.064 | [1] 0.14 | ralimetinib -0.049 | [2] 0.02 | [3] 0.091 | [5] 0.053 | [6] 0.036 | [7] 0.088 | [8] -0.105

SYK (UniProt P43405)
inactive: ibrutinib -0.09 | [1] -0.041 | ralimetinib -0.025 | [2] -0.103 | [3] 0.051 | [4] -0.055 | [5] -0.114 | [6] -0.001 | [7] 0.027 | [8] -0.065

SORBS3 (UniProt O60504)
Chain of UniProt O60504 (O60504 whole entry, looked up): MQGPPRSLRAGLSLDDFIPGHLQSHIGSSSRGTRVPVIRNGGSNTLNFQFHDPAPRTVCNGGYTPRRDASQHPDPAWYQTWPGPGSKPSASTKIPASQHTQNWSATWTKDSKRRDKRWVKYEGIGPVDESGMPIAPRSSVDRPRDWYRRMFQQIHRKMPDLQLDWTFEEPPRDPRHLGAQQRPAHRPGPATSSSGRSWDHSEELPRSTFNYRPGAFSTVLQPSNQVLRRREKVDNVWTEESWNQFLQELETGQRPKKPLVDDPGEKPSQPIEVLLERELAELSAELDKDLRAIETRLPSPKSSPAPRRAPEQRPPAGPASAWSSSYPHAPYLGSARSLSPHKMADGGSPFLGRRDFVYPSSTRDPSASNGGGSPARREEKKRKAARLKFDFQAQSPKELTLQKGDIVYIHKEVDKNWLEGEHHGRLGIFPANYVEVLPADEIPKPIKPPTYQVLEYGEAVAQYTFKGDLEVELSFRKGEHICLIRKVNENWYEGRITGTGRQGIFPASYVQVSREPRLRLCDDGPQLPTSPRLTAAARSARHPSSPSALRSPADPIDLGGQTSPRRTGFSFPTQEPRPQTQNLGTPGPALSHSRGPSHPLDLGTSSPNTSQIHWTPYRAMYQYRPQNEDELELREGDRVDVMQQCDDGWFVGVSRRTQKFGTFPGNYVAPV
inactive: ibrutinib -0.005 | [1] 0.067 | ralimetinib 0.099 | [2] -0.113 | [3] -0.035 | [5] -0.158 | [6] 0.046 | [7] -0.05 | [8] -0.114

SNRNP40 (UniProt Q96DI7)
inactive: ibrutinib -0.008 | [1] 0.026 | ralimetinib -0.03 | [2] -0.047 | [3] -0.02 | [4] 0.042 | [6] 0.02 | [7] 0.069 | [8] 0.029
active: [5] 0.332

SRGN (UniProt P10124)
inactive: ibrutinib 0.109 | [1] 0.084 | ralimetinib 0.001 | [2] -0.159 | [3] -0.018 | [5] -0.079 | [6] 0.104 | [7] -0.064 | [8] -0.064

SLC16A1 (UniProt P53985)
inactive: ibrutinib -0.023 | [1] 0.002 | ralimetinib 0.015 | [2] 0.015 | [3] 0.003 | [4] -0.039 | [5] -0.03 | [6] 0.042 | [7] 0 | [8] -0.006

TARBP2 (UniProt Q15633)
inactive: ibrutinib -0.013 | [1] 0 | ralimetinib -0.025 | [2] -0.042 | [3] 0.013 | [4] 0.074 | [5] -0.002 | [6] 0.029 | [7] 0.062 | [8] -0.015

SLC25A44 (UniProt Q96H78)
Chain of UniProt Q96H78 (Q96H78 whole entry, looked up): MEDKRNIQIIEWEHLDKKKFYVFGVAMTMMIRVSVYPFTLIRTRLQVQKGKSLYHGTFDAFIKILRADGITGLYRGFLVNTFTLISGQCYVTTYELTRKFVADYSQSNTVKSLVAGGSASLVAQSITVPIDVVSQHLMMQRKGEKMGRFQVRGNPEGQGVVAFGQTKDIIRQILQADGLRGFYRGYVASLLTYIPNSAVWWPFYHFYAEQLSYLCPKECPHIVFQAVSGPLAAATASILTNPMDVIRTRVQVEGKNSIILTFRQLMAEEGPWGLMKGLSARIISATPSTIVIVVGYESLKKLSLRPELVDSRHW
inactive: ibrutinib -0.006 | [1] 0.002 | ralimetinib 0.065 | [2] -0.322 | [3] -0.031 | [5] -0.017 | [6] 0.038 | [7] -0.118 | [8] 0.002

STK25 (UniProt O00506)
inactive: ibrutinib -0.021 | [1] 0.165 | ralimetinib -0.071 | [2] 0.007 | [3] -0.006 | [4] -0.02 | [5] -0.038 | [6] -0.042 | [7] 0.035 | [8] -0.025

SYPL1 (UniProt Q16563)
Chain of UniProt Q16563 (Q16563 whole entry, looked up): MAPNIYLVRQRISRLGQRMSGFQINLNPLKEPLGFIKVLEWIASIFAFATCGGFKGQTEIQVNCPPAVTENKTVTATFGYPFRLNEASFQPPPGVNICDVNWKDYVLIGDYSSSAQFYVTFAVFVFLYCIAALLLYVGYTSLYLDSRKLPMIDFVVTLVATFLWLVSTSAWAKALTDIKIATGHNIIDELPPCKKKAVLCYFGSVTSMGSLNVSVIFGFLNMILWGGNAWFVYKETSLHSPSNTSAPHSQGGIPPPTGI
inactive: ibrutinib 0.015 | [1] 0.004 | ralimetinib 0.018 | [2] -0.058 | [3] 0 | [4] -0.025 | [5] -0.018 | [6] 0.007 | [7] 0.006 | [8] -0.005

SFR1 isoform 2 (UniProt Q86XK3)
inactive: ibrutinib 0.023 | [1] -0.006 | ralimetinib 0.003 | [2] -0.012 | [3] -0.005 | [4] -0.006 | [5] 0.041 | [6] 0.026 | [7] 0.06 | [8] 0.016

SLC30A6 isoform 2 (UniProt Q6NXT4)
inactive: ibrutinib 0.052 | [1] -0.019 | ralimetinib -0.013 | [2] -0.016 | [3] -0.023 | [4] 0.047 | [6] -0.022 | [7] 0.053 | [8] 0.011

SRSF9 (UniProt Q13242)
inactive: ibrutinib -0.009 | [1] -0.009 | ralimetinib 0.001 | [2] -0.031 | [3] -0.031 | [4] -0.019 | [5] -0.089 | [6] 0.047 | [7] -0.028 | [8] -0.007

SLC29A2 (UniProt Q14542)
inactive: ibrutinib 0.035 | [1] 0.045 | ralimetinib 0.082 | [2] -0.036 | [3] 0.043 | [4] -0.001 | [5] -0.011 | [6] 0.041 | [7] 0.072 | [8] 0.006

SLC25A38 (UniProt Q96DW6)
Chain of UniProt Q96DW6 (Q96DW6 whole entry, looked up): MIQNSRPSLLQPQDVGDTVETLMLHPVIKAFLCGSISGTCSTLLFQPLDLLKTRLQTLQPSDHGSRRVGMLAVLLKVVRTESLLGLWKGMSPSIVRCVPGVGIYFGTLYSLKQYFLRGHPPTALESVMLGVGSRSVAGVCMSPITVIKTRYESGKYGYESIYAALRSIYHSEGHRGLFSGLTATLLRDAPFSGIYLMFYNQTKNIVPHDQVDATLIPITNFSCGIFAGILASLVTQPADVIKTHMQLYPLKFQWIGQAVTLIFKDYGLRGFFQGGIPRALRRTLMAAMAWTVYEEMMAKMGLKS
inactive: ibrutinib 0.061 | [1] -0.108 | ralimetinib -0.074 | [2] -0.003 | [3] -0.114 | [4] -0.153 | [5] -0.437 | [6] 0.002 | [7] 0.115 | [8] 0.04

SMARCAD1 isoform 2 (UniProt Q9H4L7)
inactive: ibrutinib 0.006 | [1] -0.021 | ralimetinib 0.022 | [2] -0.016 | [3] 0.007 | [4] 0.008 | [5] 0.012 | [6] 0.021 | [7] 0.014 | [8] -0.022

SLC25A32 (UniProt Q9H2D1)
Chain of UniProt Q9H2D1 (Q9H2D1 whole entry, looked up): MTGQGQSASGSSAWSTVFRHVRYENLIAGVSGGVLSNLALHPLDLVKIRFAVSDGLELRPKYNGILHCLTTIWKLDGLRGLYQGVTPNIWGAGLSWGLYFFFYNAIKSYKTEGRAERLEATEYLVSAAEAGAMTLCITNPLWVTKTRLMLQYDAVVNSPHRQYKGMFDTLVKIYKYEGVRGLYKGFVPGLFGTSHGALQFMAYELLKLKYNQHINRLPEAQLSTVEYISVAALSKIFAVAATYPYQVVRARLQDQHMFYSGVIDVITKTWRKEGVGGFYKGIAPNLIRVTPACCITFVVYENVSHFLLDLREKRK
inactive: ibrutinib 0.029 | [1] 0.005 | ralimetinib 0.006 | [2] -0.017 | [3] -0.017 | [4] -0.03 | [5] -0.031 | [6] 0.048 | [7] -0.021 | [8] -0.007

SMN1 (UniProt Q16637)
inactive: ibrutinib -0.085 | [1] -0.028 | ralimetinib 0.01 | [2] -0.01 | [3] 0.002 | [4] 0.001 | [5] -0.018 | [6] 0.018 | [7] 0.137 | [8] -0.045

SRSF7 (UniProt Q16629)
Chain of UniProt Q16629 (Q16629 whole entry, looked up): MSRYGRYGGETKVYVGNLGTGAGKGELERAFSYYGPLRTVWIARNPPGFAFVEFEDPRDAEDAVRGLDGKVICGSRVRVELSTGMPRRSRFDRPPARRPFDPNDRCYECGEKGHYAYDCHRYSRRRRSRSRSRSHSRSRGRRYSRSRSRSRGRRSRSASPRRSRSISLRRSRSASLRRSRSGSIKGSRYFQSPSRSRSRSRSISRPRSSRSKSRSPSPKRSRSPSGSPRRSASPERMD
inactive: ibrutinib -0.114 | [1] -0.071 | ralimetinib 0.074 | [2] -0.004 | [3] 0 | [4] -0.005 | [5] -0.023 | [6] -0.037 | [7] 0.02 | [8] -0.079

SOAT1 (UniProt P35610)
inactive: ibrutinib 0.043 | [1] 0.017 | ralimetinib 0.151 | [2] -0.107 | [3] -0.055 | [4] -0.046 | [5] -0.022 | [6] 0.1 | [7] -0.012 | [8] 0.019
